Screening results: PubChem, National Center for Advancing Translational Sciences (NCATS)
Pol iota inh: blocks human DNA polymerase iota activity. hit rate 1% among 390,000. Pol iota fluorescent replication assay, 10 min. AID 588590. Potency, µM (series often up to 115 µM), for the others: at the top dose activity, negative = inhibition, most hits filed as inhibitors
Target sequence (Q9UNA4 whole entry, looked up): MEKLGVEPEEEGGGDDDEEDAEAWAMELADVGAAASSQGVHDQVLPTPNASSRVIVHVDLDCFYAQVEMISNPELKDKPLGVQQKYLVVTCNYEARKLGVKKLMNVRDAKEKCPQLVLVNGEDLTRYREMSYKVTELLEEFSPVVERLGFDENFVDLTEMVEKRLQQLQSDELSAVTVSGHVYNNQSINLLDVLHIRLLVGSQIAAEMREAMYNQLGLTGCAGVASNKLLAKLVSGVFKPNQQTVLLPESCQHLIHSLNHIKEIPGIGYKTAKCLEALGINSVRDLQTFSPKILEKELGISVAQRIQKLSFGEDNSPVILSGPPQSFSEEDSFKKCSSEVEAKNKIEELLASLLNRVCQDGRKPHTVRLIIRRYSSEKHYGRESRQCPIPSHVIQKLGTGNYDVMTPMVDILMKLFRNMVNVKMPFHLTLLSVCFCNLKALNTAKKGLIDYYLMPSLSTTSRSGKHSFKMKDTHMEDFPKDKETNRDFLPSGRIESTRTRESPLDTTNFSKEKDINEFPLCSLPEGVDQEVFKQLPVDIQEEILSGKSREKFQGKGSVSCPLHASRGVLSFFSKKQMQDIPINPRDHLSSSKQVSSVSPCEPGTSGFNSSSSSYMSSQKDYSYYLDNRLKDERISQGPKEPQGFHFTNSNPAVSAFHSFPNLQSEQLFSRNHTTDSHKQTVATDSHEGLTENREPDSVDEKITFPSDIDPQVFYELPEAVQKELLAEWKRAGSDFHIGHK
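Pol iota at 10 nM preincubated 15 min with compounds at room temperature; reaction started with fluorescent substrate, 50 nM final. Fluorescence read kinetically at 0 and 10 min; buffer-only wells as negative control.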
POLB inh: DNA polymerase beta (human) inhibition. Potency, µM (top dose mostly 114 µM), inactives show at the top dose activity change, negative = inhibition, most hits filed as inhibitors. AID 485314. hit rate 1.3% among 340,000. Pol beta primer extension/strand displacement, fluorescence kinetic. P06746; also: % is scaled to controls: 0 for no effect and ±100 for the full control effect
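Values derive from four-parameter Hill fits of normalized kinetic data: reads at 0 and 10 min following addition of 50 nM substrate to 10 nM Pol beta preincubated 15 min with compound.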
PGK inhibitor: blocks T. brucei phosphoglycerate kinase; P07378; PGK/GAPDH coupled, Kinase-Glo luminescence, 60 min; Potency, µM (top dose mostly 57.5 µM), for the others: at the top dose activity change, negative = inhibition, actives largely listed as inhibitors; hit rate 0.043% among 380,000; also: % is scaled to controls: 0 for no effect and ±100 for the full control effect; nearly all actives have a fitted effect of over 60% in size
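Luminescent ATP detection (Kinase-Glo Plus) follows a 60-minute room-temperature incubation, with wells lacking PGK as controls. Buffer: 100 mM TEA (pH 7.6), 5 mM MgCl2, 0.01% Tween-20. Coupling enzyme GAPDH (100 nM final) supplies unstable 1,3-BPG in-well.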
POLH inh: DNA polymerase eta (human) inhibition; hit rate 1.2% among 390,000; Potency, µM (highest dose often 114 µM), for inactives: at the highest dose activity change, negative = inhibition, usual class: inhibitors; recombinant Pol eta, fluorescent DNA replication assay; AID 588591; also: % is scaled to controls: 0 for no effect and ±100 for the full control effect
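Pol eta at 10 nM preincubated with compounds 15 min at room temperature; reaction started with fluorescent substrate (50 nM final) and read kinetically at 0 and 10 min.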
FEN1 inh: human FEN1 inhibition; hit rate 0.35% among 390,000; Potency, µM (series often up to 114 µM), for inactives: at the top dose activity change, negative = inhibition, usual class: inhibitors; P39748; Recombinant FEN1 flap cleavage, fluorescence, 15 min; also: % is scaled to controls: 0 for no effect and ±100 for the full control effect; nearly all actives have a fitted effect of over 65% in size
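In this screen, 50 nM flap DNA substrate was added to 10 nM FEN1 pretreated with compound for 15 min at room temperature; cleavage was followed with reads at 0 and 15 min, and Hill fitting gave concentration–response parameters.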
Pol kappa inh: blocks human DNA polymerase kappa activity; purified Pol kappa, fluorescent DNA synthesis assay, 10 min; Potency, µM (highest dose often 107 µM), for the others: top-dose activity, negative = inhibition, actives largely listed as inhibitors; hit rate 0.53% among 400,000; also: % is scaled to controls: 0 for no effect and ±100 for the full control effect
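10 nM Pol kappa preincubated 15 min at room temperature with compounds, then reaction started with substrate at 50 nM final. Fluorescence read kinetically at 0 and 10 min; buffer-only wells served as negative control.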
An asterisk follows results filed as active; i = inactive; ? = inconclusive; nt = not tested or not shown; ! = not confirmed by another sample; [ ] = dose if it differs, or a comment. Compounds with a hit are over-represented: about 2.4% of the library has one in this group of screens. Calls follow the shape of the dose curve; as a rule, active = well fitted curve in the direction sought with a large enough effect; inconclusive = small, poorly fitted or top-dose-only effect, or another doubt; inactive = no such curve, though single readings can be large; an effect the other way counts as inactive or inconclusive. Potency is read from the fitted curve at half-maximal effect.

SMILES | Pol iota inh | POLB inh | PGK inhibitor | POLH inh | FEN1 inh | Pol kappa inh
CCOc1ccc(NS(=O)(=O)c2ccc3[nH]c4c(c3c2)CCCCC4)cc1 | -25.2% | -10.3% | -8.5% | -6.6% | 0.2% | -7.6%
CCn1c2ccccc2c2cc(/C=N/NC(=O)c3ccccc3)ccc21 | -2.4% | 25.7% | i | 5.0% | -0.6% | 0.0%
Clc1ccc(-c2nnc(-c3ccc(Br)cc3)c(N3CCSCC3)n2)cc1 | 19.7% | 1.0% | 1.9% | -18.0% | 4.4% | -2.5%
Cc1nc2cc(N=NC3=C(O)CCCC3=O)ccc2s1 | 50.1µM* | -26.0% | -12.0% | -16.1% | -4.6% | -28.1%
COc1ccccc1N(C)C | -3.2% | nt | nt | nt | -4.6% | -9.0%
COc1cc(Cl)c(C)cc1NC(=O)CSc1cc(-c2ccccc2)nc(C)n1 | 20.4% | 0.3% | -2.1% | -13.4% | -2.3% | -7.5%
N#Cc1ccccc1Cn1c(=O)n(CCCC(=O)NCc2ccccc2Cl)c(=O)c2ccccc21 | 89.1µM* | 0.5% | i | -9.8% | 0.8% | -59.9%
CN1C(=O)C(=C2CCCCCC2)SC1=S | -7.2% | -11.2% | -11.5% | -6.9% | 4.4% | 3.8%
O=C(CSc1nccc(=O)[nH]1)N1c2ccccc2CCc2ccccc21 | 70.8µM* | -11.6% | i[11.5 µM] | -6.7% | -7.5% | -2.6%
COc1cccc(CNC(=O)C2Cc3cc(S(=O)(=O)N4CCCCCC4)ccc3N2C(C)=O)c1 (configuration not stated) | 35.3% | 6.8% | i | -13.9% | 0.0% | 2.6%[60.1 µM]
Cc1ccc(NC(=O)CSc2nc(-c3cccs3)nc3cc(=O)[nH]n23)cc1 | ? | 31.6µM* | ? | 79.4µM* | -13.5% | -34.0%
O=C(NCc1ccco1)c1cc(=O)c2ccccc2o1 | -12.4% | -18.2% | -1.5% | -2.8% | 0.1% | -8.6%
CCCCCCCCCCCCOC(=O)N1CCN(/[N+]([O-])=N/Oc2ccc([N+](=O)[O-])cc2[N+](C)=O)CC1 | 35.0% | nt | nt | nt | 2.7% | 2.7%
CCOc1ccc2[nH]c3c(NCCN(C)C)ncnc3c2c1 | nt | 56.2µM* | nt | nt | nt | nt
CCOC(=O)c1cc(-c2ccc(OC)cc2)n(CCC(=O)NCCc2ccc(OCC)c(OCC)c2)c1C | -5.9% | -12.9% | 1.7% | -4.1% | 15.2% | -13.6%[60.1 µM]
Cc1csc(NC(=O)/C=C/c2ccc3c(c2)OCO3)n1 | 6.3% | 13.6% | -4.4% | -5.6% | -1.1% | 1.7%
O=C(NCc1ccco1)c1ccccc1F | ? | ? | -1.4% | 22.4µM* | -16.8% | -28.9%
C[N+]1(CC(=O)NNc2c3ccccc3nc3ccccc23)CCOCC1 | nt | 25.1µM* | nt | nt | nt | nt
O=C(Nc1ccc(C2=NCCN2)cc1)c1ccc(Cl)c(C(=O)Nc2ccc(C3=NCCN3)cc2)c1 | nt | 50.1µM* | nt | nt | nt | nt
CC1=NN(c2ccccc2)C(=O)C1N=Nc1ccccc1 (configuration not stated) | 57.4% | 32.1% | 1.2% | -27.4% | 5.0% | -11.1%
COc1ccc2c3c(c(=O)oc2c1)C1O[C@](c2ccsc2)(Cc2cc(C#N)ccc21)O3 | nt | 3.16µM* | nt | nt | nt | nt
O=C(O)c1cc2c(o1)CCC/C2=N\O | 0.6%[58.9 µM] | 89.1µM* | -0.2% | -9.9% | 0.4% | -27.7%
CC(=O)Nc1ccc(S(=O)(=O)Nc2nc3ccccc3nc2Nc2ccc(S(N)(=O)=O)cc2)cc1 | 155.2% | 21.8% | -0.7% | -7.4% | -14.8% | -12.9%
Nc1[nH]c(=S)nc2nnsc12 | 35.6% | nt | nt | nt | -32.3% | -3.5%
NC(=O)c1ccsc1NC(=O)COC(=O)c1ccncc1 | ? | nt | -3.6% | -26.4% | -17.2% | -6.7%
SMILES | Pol iota inh | POLB inh | PGK inhibitor | POLH inh | FEN1 inh | Pol kappa inh
O=[N+]([O-])c1cc(CN2CCN(c3cccc(C(F)(F)F)c3)CC2)c2cccnc2c1O | 84.3% | 17.8µM* | 2.3% | -23.5% | ? | -26.4%
CCCCC/C=C/C=C1/C(=O)C=C[C@@H]1C/C=C\CCCC(=O)O | nt | nt | nt | nt | nt | 3.16µM*!
CCc1ccc(/C=C/C(=O)c2cc(Br)ccc(=O)c2O)cc1 | ? | 15.8µM* | -0.7% | ? | ? | ?
CCOC(=O)C1Nc2ccccc2C2C(O)C(O)CC12 (configuration not stated) | 25.1µM* | nt | -11.4% | 9.5% | -25.5% | -31.1%
Cc1[nH]n(-c2ccccc2)c(=O)c1C(C[N+](=O)[O-])c1ccc(Cl)cc1 (configuration not stated) | -11.5% | -17.7% | -5.2% | -16.1% | -2.4% | -1.0%
N#C/C(=C/c1ccc(-c2cccc([N+](=O)[O-])c2)o1)C(=O)Nc1nc(-c2cccs2)cs1 | ? | nt | 1.2% | -0.7% | 7.4% | -36.2%
Cc1ccc(OCC(=O)NNC(=O)c2cc3ccccc3o2)cc1C | ? | 28.2µM* | -6.9% | ? | 1.5% | ?
Cc1ccc(-c2cc(C(=O)Nc3ccccc3C)c3ccccc3n2)o1 | 0.1% | 10µM* | -4.0% | ? | -0.8% | -7.8%
Cn1cc(C(=O)N/N=C/C2=C(N3CCOCC3)C(=C/c3ccc([N+](=O)[O-])cc3)/CC2)ccc1=O | 50.1µM* | nt | -0.7% | ? | -13.9% | -33.5%
C=CCc1ccccc1OCC(O)CN1CCN(c2ccccc2)CC1 (configuration not stated) | 79.4µM* | -4.8% | i | -17.7% | ? | ?
O=S(=O)(Nc1nc2ccccc2nc1Nc1cccc(S(=O)(=O)N2CCCCC2)c1)c1ccccc1 | ? | ? | -18.7% | 89.1µM* | 4.1% | -16.0%
O=C(COC(=O)CNC(=O)C1CCCCC1)NC1CCCC1 | -1.6% | nt | nt | nt | -2.4% | -8.7%
Cc1ccsc1CCN1C(=O)N(c2ccc(F)cc2)C(=O)C1CC(=O)Nc1ccccc1 (configuration not stated) | 30.2% | 1.2% | -1.7% | ? | -7.8% | -9.3%
CCOC(=O)c1c(NC(C)=O)c2c3c(sc2n1Cc1ccc(Cl)cc1)CCCC3 | 34.7% | 23.4% | nt | nt | 2.3% | 11.9%
C(=C\c1ccco1)/c1ccc2ccccc2n1 | ? | 10µM* | -29.8% | -21.5% | 6.8% | ?
COc1ccccc1NCC(=O)c1ccc(Cl)cc1 | 36.9% | 89.1µM* | -1.7% | ? | 4.5% | -2.8%
Cc1ccc(Cl)cc1N1CCN(CCCNc2ncnc3onc(-c4ccc(F)cc4)c23)CC1 | 3.9% | 21.4% | i | -8.4% | -11.6% | -5.4%
NC(=O)c1cc(NC(=O)c2cc(Br)c(Br)s2)cc(C(N)=O)c1 | 5.2% | 39.8µM* | 5.8% | -2.6% | ? | -22.4%
CCN1C(=NCc2cc(OC)c(OC)c(OC)c2)N[C@@H](c2cccc(F)c2)C(C(=O)OC)=C1C | nt | 7.5% | nt | nt | nt | nt
CSCC[C@H](N)C(=O)N[C@@H](CO)C(=O)N[C@@H](CCCN=C(N)N)C(=O)N1CCC[C@H]1C(=O)N[C@@H](C)C(=O)N[C@@H](CS)C(=O)N1CCC[C@H]1C(=O)N[C@@H](CC(N)=O)C(=O)N[C@@H](CC(=O)O)C(=O)N[C@@H](CCCCN)C(=O)N[C@@H](Cc1ccc(O)cc1)C(=O)N[C@@H](CCC(=O)O)C(=O)O | nt | nt | nt | nt | nt | 15.3%[60.1 µM]
